In PubChem BioAssay (EPA / NIEHS) one finds outcome data, which are given here for 13 molecules.

The source made the active and inactive calls. How the source made its calls: active means hit-call score of the fitted dose curve at least 0.9, where 1 is the maximum; inactive means score below 0.9.

The test is described as follows: APR_HepG2_MitoMembPot_72hr: Apredica 72-hour HepG2 Assay for Mitochondrial Membrane Potential (AID 2282917). As to conditions: imaging, actives raise or lower the signal. The procedure:
APR_HepG2_72hr is a cell-based, multiplexed-readout assay that uses HepG2, a human liver cell line, with measurements taken at 72 hours after chemical dosing in a 384-well plate.APR_HepG2_MitoMembPot_72hr is one of 10 assay component(s) measured or calculated from the APR_HepG2_72hr assay. It is designed to make measurements of dye binding, a form of membrane potential reporter, as detected with fluorescence intensity signals by HCS Fluorescent Imaging technology.Data from the assay component APR_HepG2_MitoMembPot_72hr was analyzed into 1 assay endpoint. This assay endpoint, APR_HepG2_MitoMembPot_72hr, was analyzed with bidirectional fitting relative to DMSO as the negative control and baseline of activity. Using a type of membrane potential reporter, gain or loss-of-signal activity can be used to understand changes in the signaling. Furthermore, this assay endpoint can be referred to as a primary readout, because this assay has produced multiple assay endpoints where this one serves a signaling function. To generalize the intended target to other relatable targets, this assay endpoint is annotated to the cell morphology intended target family, where the subfamily is organelle conformation.
Cells were treated with dimethyl sulfoxide (DMSO) as a solvent control at a final concentration of 0.5% v/v or with compounds in DMSO with a resulting final DMSO concentration of 0.5% v/v. Compound treatment was done at concentrations of 0.39, 0.78, 1.56, 3.12, 6.24, 12.5, 25, 50, 100, and 200 uM in duplicate on each plate. Cells were treated with compounds for 1, 24, or 72 hr. Carbonyl […] m-chloro-phenylhydrazone (CCCP) and taxol were used as positive controls for mitochondrial function and cytoskeletal stability, respectively; DMSO served as the negative control for this experiment. Cells were fixed by the direct addition of 50 uL formaldehyde in Hank's Balanced Salt Solution (HBSS) to a final concentration of 3.7%. After incubation in the fixation medium for 30 min at room temperature (293-298 K), cells were rinsed twice with HBSS and treated with cell permeabilization buffer (16 uL of 0.5% Triton X-100) for 10 min at room temperature (293-298 K) before labeling. For mitochondrial membrane potential and mitochondrial measurements, pre-fixed cells were incubated with 50 uL of MitoTracker Red CMXRos (Invitrogen) at a concentration of 250 nM for 30 min before fixation. In the remaining cases, post-fixed cells were labeled by incubation with a multiplexed mixture of primary antibodies in HBSS for 60 min at room temperature (293-298 K) to detect immunoreactivity of c-Jun (1:500), phospho-histone H3 (1:100), phospho-histone H2A.x (1:200), p53 (1:400), alpha-tubulin (1:200) and Hoechst 33342 (2 ug/mL). Cells were labeled for multiplexed imaging on two separate plates: a) Hoechst 33342, MitoTracker Red, phospho-histone H3, and alpha-tubulin, and b) Hoechst 33342, phospho-histone H2A.x, and c-Jun. A final rinse with HBSS (50 uL) was performed before analysis. The primary and secondary antibodies for the proteins were phospho-histone H3 (rabbit anti-phospho-histone H3 and FITC-donkey anti-rabbit IgG), phospho-histone H2A.x (mouse anti-phospho-histone H2A.x and FITC-donkey anti-mouse IgG), c-Jun (rabbit anti-phospho-c-Jun and Cy3-donkey anti-rabbit IgG), p53 (sheep anti-p53 and Cy5-donkey anti-sheep IgG), alpha-tubulin (mouse anti-alpha-tubulin and Cy5-donkey anti-mouse IgG). These antibodies are available as the CellCiphr HepG2 assay kit (Millipore).Digital images of each well were captured using a Cellomics ArrayScan VTI (Thermo Scientific Cellomics) (0.8 NA objective, 0.63x optical coupler, and XF-93 filter set) at 20x magnification. The images were acquired using the autofocus feature of the ArrayScan instrument, which entails the following steps. First, the camera focuses on channel 1 (Hoechst 33342), where nuclei are identified. Second, a Z offset of 1 um is used for capturing mitochondria (MitoTracker Red). […]
Consider `Oc1c(Cl)cc(Cl)cc1Cl`, for which the molecule was called inactive. The entry for `CC(C)O.CC(C)O.OCCN(CCO)CCO.OCCN(CCO)CCO.[Ti]` is “inactive”. Regarding `N#Cc1cccnc1`, the call was inactive. The entry for `Clc1cccc(Cl)c1` is “inactive”; for `CC(C)(C)c1ccccc1O` it is “inactive”; for `Oc1cc(Cl)c(Cl)cc1Cl` it is “inactive”.

Turning to `CN(C)C(=S)S`, the call was inactive. Regarding `Cc1cc(C)cc(C)c1`, the call was inactive. On to `O=C(N[C@H]1CN2CCC1CC2)c1ccc2c(c1)OCCO2`, for which the call was inactive.

For the molecule `Clc1cccc(Cl)c1Cl`, the result was inactive. The entry for `OCCN(CCO)CCO` is “inactive”. As for `CCCCCCCCCCCCc1cccc(S(=O)(=O)O)c1`, the outcome was inactive.

On to `O=C(O)C1(c2ccc3c(c2)OC[C@H](Cc2ccc(-c4ccccc4)cc2)[C@H]3O)CCCC1`, for which the molecule was called inactive.
